Assay results published in PubChem BioAssay (EPA / NIEHS).
The source made the active and inactive calls. The calls were made as follows: active = hit-call score of the fitted dose curve at least 0.9, where 1 is the maximum; inactive = score below 0.9.

Tests used:
Conditions in all cases: mRNA level, 48 h; actives raise or lower the signal
[1] = read-out: Tumor necrosis factor receptor superfamily member 6 (Homo sapiens) (UniProt P25445); test: LTEA_HepaRG_FAS: Life Technologies and Expression Analysis (LTEA) Assay for Fas cell surface death receptor (FAS) using HepaRG (AID 2283447)
Method in brief: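 Differentiated HepaRG cells in serum-free induction medium were exposed 48 h to 8 half-log concentrations up to 100 uM in 0.5% DMSO, in duplicate. FAS mRNA was measured by qRT-PCR normalised to ACTB, GAPDH and POLR2A; bidirectional fit versus DMSO.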

[2] = read-out: Fatty acid synthase (Homo sapiens) (UniProt P49327); test: LTEA_HepaRG_FASN: Life Technologies and Expression Analysis (LTEA) Assay for Fatty Acid Synthase (FASN) using HepaRG (AID 2283448)
Method in brief: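 Differentiated HepaRG cells in serum-free induction medium exposed 48 h in duplicate to eight half-log concentrations, top 100 uM, 0.5% DMSO. FASN mRNA by qRT-PCR normalised to ACTB, GAPDH, POLR2A; bidirectional fit versus DMSO.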

[3] = read-out: Cyclin Dependent Kinase Inhibitor 1A (CDKN1A), CDKN1A (gene 1026); test: LTEA_HepaRG_CDKN1A: Life Technologies and Expression Analysis (LTEA) Assay for Cyclin Dependent Kinase Inhibitor 1A (CDKN1A) using HepaRG (AID 2283450)
Method in brief: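 Read-out is CDKN1A mRNA by TaqMan qRT-PCR, normalized to three housekeeping genes and fitted in both directions against the DMSO baseline. Human HepaRG cells were treated 48 h with test chemicals up to 100 uM in half-log steps, 0.5% DMSO.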

[4] = read-out: Cyclin D1 (CCND1), CCND1 (gene 595); test: LTEA_HepaRG_CCND1: Life Technologies and Expression Analysis (LTEA) Assay for Cyclin D1 (CCND1) using HepaRG (AID 2283451);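 as to AC50: TaqMan qRT-PCR transcript level normalised to ACTB GAPDH and POLR2A housekeeping genes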
Method in brief: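 HepaRG plated 48 h, medium switched to serum-free induction medium, chemicals added in duplicate (top 100 uM, half-log steps, 0.5% DMSO) for 48 h, cells lysed, RNA measured by TaqMan qRT-PCR.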

[5] = read-out: catalase (CAT), CAT (gene 847); test: LTEA_HepaRG_CAT: Life Technologies and Expression Analysis (LTEA) Assay for catalase (CAT) using HepaRG (AID 2283452);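 as to AC50: TaqMan qRT-PCR signal normalized to ACTB GAPDH and POLR2A housekeeping genes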
Method in brief: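 HepaRG cells in serum-free induction medium, 0.5% DMSO vehicle, exposed 48 h in duplicate over 8 half-log concentrations from 100 uM. CAT mRNA measured by qRT-PCR, normalized to ACTB, GAPDH, POLR2A; bidirectional fit versus DMSO.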

[6] = read-out: Cytochrome P450 (CYP1A1), CYP1A1 (gene 1543); test: LTEA_HepaRG_CYP1A1: Life Technologies and Expression Analysis (LTEA) Assay for Cytochrome P450 (CYP1A1) using HepaRG (AID 2283454)
Method in brief: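 HepaRG, 48 h post-plating switched to serum-free induction medium; 8-pt conc-response (top 100 uM, half-log, 0.5% DMSO), duplicates, 48 h. Lysis in RLT, TaqMan qRT-PCR for CYP1A1; gain or loss vs DMSO.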

[7] = read-out: CFLAR gene, CFLAR (gene 8837); test: LTEA_HepaRG_CFLAR: Life Technologies and Expression Analysis (LTEA) Assay for CFLAR gene using HepaRG (AID 2283455)
Method in brief: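 Differentiated HepaRG cells in serum-free induction medium were exposed 48 h in duplicate to eight half-log concentrations up to 100 uM in 0.5% DMSO; mRNA measured by TaqMan qRT-PCR, normalized to ACTB, GAPDH, POLR2A; bidirectional fitting versus DMSO.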

[8] = read-out: Forkhead box O1 (FOXO1), FOXO1 (gene 2308); test: LTEA_HepaRG_FOXO1: Life Technologies and Expression Analysis (LTEA) Assay for Forkhead box O1 (FOXO1) using HepaRG (AID 2283456)
Method in brief: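 Differentiated HepaRG cells, in serum-free induction medium with 0.5% DMSO, exposed 48 h in duplicate to 8-point half-log series from 100 uM. FOXO1 mRNA measured by TaqMan qRT-PCR, normalized to ACTB, GAPDH, POLR2A; bidirectional fit versus DMSO.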

[9] = read-out: growth arrest and DNA damage 45 (GADD45A), GADD45A (gene 1647); test: LTEA_HepaRG_GADD45A: Life Technologies and Expression Analysis (LTEA) Assay for growth arrest and DNA damage 45 (GADD45A) using HepaRG (AID 2283458)
Method in brief: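 Differentiated HepaRG cells exposed 48 h in serum-free induction medium to 8 concentrations, top 100 uM in half-log steps, 0.5% DMSO. GADD45A mRNA quantified by qRT-PCR, normalized to ACTB, GAPDH and POLR2A; bidirectional fit versus DMSO.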

[10] = read-out: Forkhead box O3 (FOXO3), FOXO3 (gene 2309); test: LTEA_HepaRG_FOXO3: Life Technologies and Expression Analysis (LTEA) Assay for Forkhead box O3 (FOXO3) using HepaRG (AID 2283459)
Method in brief: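 Differentiated human HepaRG cells, 48 h post-plating, exposed in duplicate for 48 h in serum-free induction medium; 8-point half-log series from 100 uM in 0.5% DMSO. FOXO3 mRNA by TaqMan qRT-PCR, normalized to ACTB/GAPDH/POLR2A; bidirectional fit versus DMSO.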

[11] = read-out: ABC Transporter (ABCB1), ABCB1 (gene 5243); test: LTEA_HepaRG_ABCB1: Life Technologies and Expression Analysis (LTEA) Assay for ABC Transporter (ABCB1) using HepaRG (AID 2283460)
Method in brief: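 HepaRG cells exposed in duplicate for 48 h in serum-free induction medium to eight half-log concentrations up to 100 uM in 0.5% DMSO. ABCB1 mRNA quantified by qRT-PCR, normalised to ACTB, GAPDH and POLR2A; fitted bidirectionally versus DMSO.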

[12] = read-out: growth arrest and DNA damage 45 (GADD45B), GADD45B (gene 4616); test: LTEA_HepaRG_GADD45B: Life Technologies and Expression Analysis (LTEA) Assay for growth arrest and DNA damage 45 (GADD45B) using HepaRG (AID 2283461)
Method in brief: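 HepaRG, ~100,000 cells/well, 48 h plating; serum-free induction medium; cpd 100 uM top, half-log x8, 0.5% DMSO, duplicate, 48 h; lysis in RLT, RNA isolation, qRT-PCR; norm ACTB/GAPDH/POLR2A; bidirectional fit vs DMSO.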

[13] = read-out: ABC Transporter (ABCC3), ABCC3 (gene 8714); test: LTEA_HepaRG_ABCC3: Life Technologies and Expression Analysis (LTEA) Assay for ABC Transporter (ABCC3) using HepaRG (AID 2283462)
Method in brief: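 Human HepaRG, 48 h dosing, 8-pt half-log series from 100 uM, 0.5% DMSO vehicle, duplicates. ABCC3 mRNA by TaqMan qRT-PCR, housekeeping-normalized; bidirectional curve fit vs DMSO.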

[14] = read-out: ABC Transporter (ABCB11), ABCB11 (gene 8647); test: LTEA_HepaRG_ABCB11: Life Technologies and Expression Analysis (LTEA) Assay for ABC Transporter (ABCB11) using HepaRG (AID 2283463)
Method in brief: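 Differentiated human HepaRG cells in serum-free induction medium, dosed in duplicate for 48 h. Eight-point half-log series from 100 uM in 0.5% DMSO; ABCB11 mRNA by qRT-PCR, normalized to ACTB, GAPDH, POLR2A, fitted bidirectionally versus DMSO.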

[15] = read-out: Cyclin D2 (CCND2), CCND2 (gene 894); test: LTEA_HepaRG_CCND2: Life Technologies and Expression Analysis (LTEA) Assay for Cyclin D2 (CCND2) using HepaRG (AID 2283449);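 also: CCND2 transcript measured by TaqMan qRT-PCR and normalised to three housekeeping genes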
Method in brief: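 Chemicals in 0.5% DMSO, eight half-log concentrations from 100 uM top, were applied in duplicate for 48 h to human HepaRG cells in serum-free induction medium. CCND2 mRNA by TaqMan qRT-PCR, normalised to ACTB/GAPDH/POLR2A; bidirectional fit versus DMSO.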

[16] = read-out: flavin-containing dimethylaniline monooxygenases 3 (FMO3), FMO3 (gene 2328); test: LTEA_HepaRG_FMO3: Life Technologies and Expression Analysis (LTEA) Assay for flavin-containing dimethylaniline monooxygenases 3 (FMO3) using HepaRG (AID 2283453)
Method in brief: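 Differentiated HepaRG cells in serum-free induction medium, exposed 48 h in duplicate to 8 half-log concentrations up to 100 uM in 0.5% DMSO. FMO3 mRNA by qRT-PCR, normalized to ACTB, GAPDH, POLR2A; bidirectional fit vs DMSO.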

Measured: AC50

Fatty acid synthase (Homo sapiens), sequence (P49327 whole entry, looked up): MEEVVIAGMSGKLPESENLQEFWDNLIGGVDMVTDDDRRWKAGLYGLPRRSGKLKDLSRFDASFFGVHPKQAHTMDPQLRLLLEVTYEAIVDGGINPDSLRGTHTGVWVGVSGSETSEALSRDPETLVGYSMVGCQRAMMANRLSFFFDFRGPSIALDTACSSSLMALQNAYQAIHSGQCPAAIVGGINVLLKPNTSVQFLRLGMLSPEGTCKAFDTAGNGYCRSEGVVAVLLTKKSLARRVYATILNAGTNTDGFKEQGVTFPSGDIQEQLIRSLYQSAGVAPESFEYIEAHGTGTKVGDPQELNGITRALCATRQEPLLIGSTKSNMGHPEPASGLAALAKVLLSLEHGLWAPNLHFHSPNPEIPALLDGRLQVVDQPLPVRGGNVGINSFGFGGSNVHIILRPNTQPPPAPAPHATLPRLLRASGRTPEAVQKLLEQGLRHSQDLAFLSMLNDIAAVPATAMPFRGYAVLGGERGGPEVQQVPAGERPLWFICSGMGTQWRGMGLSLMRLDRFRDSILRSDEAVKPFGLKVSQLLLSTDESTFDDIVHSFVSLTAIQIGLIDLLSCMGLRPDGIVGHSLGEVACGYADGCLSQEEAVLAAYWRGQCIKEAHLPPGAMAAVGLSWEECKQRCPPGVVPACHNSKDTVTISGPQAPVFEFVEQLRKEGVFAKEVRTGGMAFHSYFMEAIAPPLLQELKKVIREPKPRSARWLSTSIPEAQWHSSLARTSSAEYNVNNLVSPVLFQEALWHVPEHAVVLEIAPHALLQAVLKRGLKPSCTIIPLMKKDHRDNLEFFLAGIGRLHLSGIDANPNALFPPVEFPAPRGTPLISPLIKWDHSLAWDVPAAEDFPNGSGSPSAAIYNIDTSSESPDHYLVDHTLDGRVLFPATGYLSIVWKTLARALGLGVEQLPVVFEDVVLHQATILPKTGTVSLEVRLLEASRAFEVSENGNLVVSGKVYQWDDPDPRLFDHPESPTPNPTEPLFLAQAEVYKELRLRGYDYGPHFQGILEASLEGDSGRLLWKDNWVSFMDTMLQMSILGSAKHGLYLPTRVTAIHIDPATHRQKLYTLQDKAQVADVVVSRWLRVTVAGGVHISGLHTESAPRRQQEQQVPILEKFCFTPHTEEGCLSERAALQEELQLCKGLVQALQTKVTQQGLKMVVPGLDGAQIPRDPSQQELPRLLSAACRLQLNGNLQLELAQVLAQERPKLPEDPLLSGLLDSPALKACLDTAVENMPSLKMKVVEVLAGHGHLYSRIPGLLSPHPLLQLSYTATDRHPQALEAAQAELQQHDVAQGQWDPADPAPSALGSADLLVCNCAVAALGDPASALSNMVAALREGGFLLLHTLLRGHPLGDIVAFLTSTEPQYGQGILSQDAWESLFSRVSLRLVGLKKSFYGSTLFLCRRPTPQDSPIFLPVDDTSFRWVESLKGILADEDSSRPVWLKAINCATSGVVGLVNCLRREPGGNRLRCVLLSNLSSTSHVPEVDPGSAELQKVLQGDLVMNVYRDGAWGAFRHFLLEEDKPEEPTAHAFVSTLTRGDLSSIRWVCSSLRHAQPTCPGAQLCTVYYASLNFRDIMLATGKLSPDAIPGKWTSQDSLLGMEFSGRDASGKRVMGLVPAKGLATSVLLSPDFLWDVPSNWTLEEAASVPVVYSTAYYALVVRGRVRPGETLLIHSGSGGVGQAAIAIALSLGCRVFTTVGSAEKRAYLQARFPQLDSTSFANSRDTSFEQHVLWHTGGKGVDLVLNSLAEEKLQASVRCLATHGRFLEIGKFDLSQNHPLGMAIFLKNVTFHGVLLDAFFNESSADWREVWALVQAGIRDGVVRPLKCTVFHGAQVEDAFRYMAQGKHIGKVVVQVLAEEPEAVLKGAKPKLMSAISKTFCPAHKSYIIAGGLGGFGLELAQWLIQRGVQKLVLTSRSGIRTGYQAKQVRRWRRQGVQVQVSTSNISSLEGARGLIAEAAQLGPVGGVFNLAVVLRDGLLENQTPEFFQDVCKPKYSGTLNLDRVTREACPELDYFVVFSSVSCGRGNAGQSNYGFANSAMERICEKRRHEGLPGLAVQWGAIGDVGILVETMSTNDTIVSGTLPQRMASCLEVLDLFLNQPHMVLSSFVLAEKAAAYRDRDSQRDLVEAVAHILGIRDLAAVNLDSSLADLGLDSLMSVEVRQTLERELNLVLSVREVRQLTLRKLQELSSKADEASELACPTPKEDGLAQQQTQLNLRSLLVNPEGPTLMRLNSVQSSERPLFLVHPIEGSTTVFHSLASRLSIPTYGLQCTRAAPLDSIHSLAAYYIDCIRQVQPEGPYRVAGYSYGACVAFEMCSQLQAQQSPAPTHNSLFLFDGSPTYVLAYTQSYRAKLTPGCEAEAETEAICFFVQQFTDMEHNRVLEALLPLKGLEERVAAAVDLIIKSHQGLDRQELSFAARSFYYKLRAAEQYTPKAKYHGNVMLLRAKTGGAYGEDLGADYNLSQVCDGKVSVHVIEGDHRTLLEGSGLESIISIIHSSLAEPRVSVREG

CCCC(=O)OCCC(C)C
active: [6] 68.2 µM
not listed: [15] | [16]
inactive: all other assays above

CCO[Si](CCCNC(N)=O)(OCC)OCC
active: [6] 50 µM
not listed: [1] | [2] | [3] | [16]
inactive: all other assays above

CC(O)CC(C)(C)O (stereo not given)
not listed: [3] | [12] | [15]
inactive: all other assays above

CCCCCCCCOc1ccc(C(=O)c2ccccc2)c(O)c1
active: [6] 50 µM
not listed: [3] | [16]
inactive: all other assays above

CCOC(=O)O[C@H](C)OC(=O)c1ccc2c(c1)cc(C(=O)NC1CCN(C(C)C)CC1)n2Cc1cc(-c2ccc(Cl)s2)on1
active: [6] 65.2 µM
not listed: [1] | [16]
inactive: all other assays above

CC1=CC(=O)/C(=C(/C)O)C(=O)O1
not listed: [3] | [12] | [16]
inactive: all other assays above

CN(C)c1ccc(C(=C2C=CC(=[N+](C)C)C=C2)c2ccc(N(C)C)cc2)cc1
active: [2] 3.9 µM | [4] 37.1 µM | [5] 3.73 µM | [6] 7.18 µM | [7] 29.6 µM | [8] 10.1 µM | [9] 50 µM | [10] 17.4 µM | [11] 12.9 µM | [12] 3.56 µM | [13] 85.8 µM | [14] 3.65 µM
inactive: [1] | [15]

O=C(O)c1ccccc1C(=O)OCc1ccccc1
active: [6] 21.4 µM
not listed: [3] | [12] | [16]
inactive: all other assays above

O=C(O)c1ccccc1-n1cc(C(=O)O)c(=O)c2cc(Nc3c(F)cc(F)cc3Cl)c(Cl)cc21
active: [6] 20.5 µM | [9] 0.00848 µM | [11] 15.5 µM
not listed: [1] | [12] | [15] | [16]
inactive: all other assays above

CCCCCCCCCC(=O)O
active: [6] 70.9 µM
not listed: [1] | [3] | [12]
inactive: all other assays above

Cc1ncc(CO)c(CO)c1O
active: [6] 65.3 µM
not listed: [1] | [9] | [16]
inactive: all other assays above

CCCCCc1ccc(N)cc1
active: [6] 28.8 µM
not listed: [3] | [12]
inactive: all other assays above

COc1cc(C(=O)NC2CCN(C)CC2)ccc1Nc1ncc2c(n1)N(C1CCCC1)CC(F)(F)C(=O)N2C
active: [1] 9.78 µM | [2] 46.5 µM | [4] 46.5 µM | [5] 15.3 µM | [6] 2.11 µM | [7] 14.4 µM | [8] 11.5 µM | [9] 4.65 µM | [11] 6.41 µM | [12] 25.4 µM | [13] 46.5 µM | [14] 4.65 µM
inactive: [15] | [10]

c1ccc(C[n+]2cccc3ccccc32)cc1
active: [2] 50 µM | [5] 31.1 µM | [16] 32.6 µM | [6] 36.8 µM | [8] 76.1 µM | [9] 63.7 µM | [10] 50 µM | [13] 23.2 µM | [14] 31.3 µM
inactive: [1] | [15] | [4] | [7] | [11]

CC/C(=C(/CC)c1ccc(O)cc1)c1ccc(O)cc1
inactive: [6] | [9] | [13] | [14]
active: [2] 50 µM | [4] 80.3 µM | [5] 91.7 µM | [7] 50 µM | [8] 74.8 µM | [10] 76.9 µM | [11] 82.2 µM | [12] 68.8 µM

CC[C@H](NC(=O)c1cc(F)ccc1NS(=O)(=O)c1cccc2cccnc12)c1ccccc1
active: [5] 59.2 µM | [6] 47.1 µM | [11] 1.34 µM | [14] 47.8 µM
not listed: [1] | [12] | [16]
inactive: all other assays above

COc1ccc2cc(S(=O)(=O)N[C@H](CC(=O)N[C@H](Cc3ccc(CN4[C@H](C)CCC[C@@H]4C)cc3)C(=O)N(C)C(C)C)c3ccc4c(c3)OCO4)ccc2c1
inactive: [2] | [4] | [10]
active: [5] 17.7 µM | [16] 17.3 µM | [6] 24.4 µM | [7] 15.1 µM | [8] 25.2 µM | [9] 25.9 µM | [11] 23.1 µM | [12] 47.8 µM | [13] 11.2 µM | [14] 24.2 µM
